This is an account of results in PubChem BioAssay (NCATS).

Records with an inconclusive call do not appear. Activity calls are given as the source filed them. Calls come from the whole dose curve; as a rule, active = well fitted cell-killing curve with a large enough effect; inconclusive = small, poorly fitted or top-dose-only effect; inactive = no such curve, though single readings can be large or run the other way.
Potency is the fitted concentration of half-maximal effect.

One assay is described as follows: qHTS of pediatric cancer cell lines to identify multiple opportunities for drug repurposing: Primary screen for SK-N-SH cells (AID 1347098). For activity change, negative = cytotoxic: % is set by controls: 0 for no effect and ±100 for the full control effect. Note: nearly all actives have a fitted effect of over 65% in size. Conditions: SK-N-SH viability, CellTiter-Glo luminescence, 48 h; series mostly up to 57 µM; activity change, negative = cytotoxic: at the top concentration. A digest of the protocol:
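Cells (500-1,000/well) rested 5 h, then received compounds for 48 h; metabolically active cells were measured by CellTiter-Glo luminescence. Final concentrations spanned up to 46 µM (MIPE, 11-point) or 0.59 nM-46 µM (NPC, 8-point) in primary screens, 11-point in follow-ups.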
(In general: In qHTS, concentration-response curves come from the screen itself.)
As for `NCC1CCC(C(=O)O)CC1` (stereo not drawn), the “activity change, negative = cytotoxic” value is 1.01% (inactive).
As to `CC(C)N(CCCNC(=O)Nc1ccc(C(C)(C)C)cc1)C[C@H]1O[C@@H](n2cc(Br)c3c(N)ncnc32)[C@H](O)[C@H]1O`, the Potency was 24.1 µM (active).
Still for that read-out and setting: to `COc1ccc2c(c1)c(C1=C(c3c[nH]c4ccccc34)C(=O)NC1=O)cn2CCCN(C)C` belongs 21.5 µM (active).
As to `C=CC(=O)Nc1cccc(Sc2nc(Nc3ccc(N4CCN(C)CC4)cc3)ncc2Cl)c1`, the Potency was 27.1 µM (active).
`Clc1ccc(COC(Cn2ccnc2)c2ccc(Cl)cc2Cl)c(Cl)c1` (stereo not drawn): the “activity change, negative = cytotoxic” value was 12.8% (inactive).
With `NC(=O)c1nnn(Cc2cc(Cl)c(C(=O)c3ccc(Cl)cc3)c(Cl)c2)c1N`, the Potency is 30.4 µM (active).
Regarding `CCOC(=O)[C@H]1O[C@H]1C(=O)N[C@@H](CC(C)C)C(=O)NCCC(C)C`, the “activity change, negative = cytotoxic” value was 14.5% (inactive).
Regarding `CN(C)N=Nc1nc[nH]c1C(N)=O`, the “activity change, negative = cytotoxic” value was -16.2% (inactive).
For `COc1cc2nccc(Oc3ccc(NC(=O)Nc4cc(C)on4)c(Cl)c3)c2cc1OC`, the Potency is 19.2 µM (active).
Take `CNC(=O)c1cc(COc2nnc(Nc3ccc(Cl)cc3)c3ccoc23)ccn1`: the “activity change, negative = cytotoxic” value was 2.32% (inactive).
Turning to `OC1CCC(Nc2ncc3nc(Nc4c(F)cc(F)cc4F)n([C@@H]4CCOC4)c3n2)CC1` (stereo partly drawn), the “activity change, negative = cytotoxic” value is -19% (inactive).
`C#CCN(C)CC1=Cc2ccccc2Oc2ccccc21`: the “activity change, negative = cytotoxic” value is -12.9% (inactive).
Same read-out and setting: to `CO[C@H]1/C=C\O[C@@]2(C)Oc3c(C)c(O)c4c(O)c(c5c(nc6cc(C)ccn65)c4c3C2=O)NC(=O)C(C)=CC=C[C@H](C)[C@H](O)[C@@H](C)[C@@H](O)[C@@H](C)[C@H](OC(C)=O)[C@H]1C` belongs -6.65% (inactive); to `CCCCC[C@H](O)C=C[C@H]1[C@H](O)CC(=O)[C@H]1CC=CCCCC(=O)O`, 14.4% (inactive).
Turning to `Fc1ccc(C(c2ccc(F)cc2)N2CCN(CC=Cc3ccccc3)CC2)cc1`, the “activity change, negative = cytotoxic” value is 23.6% (inactive).
As to `O=C(Nc1cccc(C(F)(F)F)c1)Nc1cc(S(=O)(=O)NC2CC2)ccc1-c1ccsc1`, the “activity change, negative = cytotoxic” value was -5.33% (inactive).
Still for that read-out and setting: then `CC[C@H](C)C(=O)O[C@H]1C[C@H](O)C=C2C=C[C@H](C)[C@H](CC[C@@H](O)C[C@@H](O)CC(=O)O)[C@H]21`, with 9.94% (inactive).
As to `CNC(=O)c1c(-c2ccc(F)cc2)oc2cc(N(CCO)S(C)(=O)=O)c(C3CC3)cc12`, the Potency is 30.4 µM (active).
`O=c1[nH]c(=O)n([C@H]2C[C@@H](O)[C@@H](CO)O2)cc1C(F)(F)F`: the “activity change, negative = cytotoxic” value was -16.4% (inactive).
As to `Cc1ccc(C2=Nc3ccc(Cl)cc3OC2)cc1`, the Potency is 2.15 µM (active).
On to `Cc1ccccc1C(=O)c1ccc(Nc2ccc(Br)cc2N)cc1Cl`, for which the “activity change, negative = cytotoxic” value was 8.27% (inactive).
For `CO[C@H]1O[C@@H]2O[C@@]3(C)CC[C@@H]4[C@@H](C)CC[C@@H]([C@H]1C)[C@@]24OO3`, the “activity change, negative = cytotoxic” value was -8.04% (inactive).
Turning to `CN(C)S(=O)(=O)c1ccc2c(c1)C(=Cc1cc3c([nH]1)CCCC3)C(=O)N2`, the Potency was 3.83 µM (active).
For `CCCCCOC(=O)Nc1nc(=O)n([C@@H]2O[C@H](C)[C@@H](O)C2O)cc1F` (stereo partly drawn), the “activity change, negative = cytotoxic” value is 6.78% (inactive).
For `C[C@@H]1CCO[C@H]2Cn3cc(C(=O)NCc4ccc(F)cc4F)c(=O)c(O)c3C(=O)N12`, the “activity change, negative = cytotoxic” value is 13.9% (inactive).
For the compound `CC(C)(O)CC(=O)NCCn1ccc2ncnc(Nc3ccc(Oc4cccc(C(F)(F)F)c4)c(Cl)c3)c21`, the Potency is 1.21 µM (active).
In the case of `CC(=O)NCCC(=O)N[C@@H](CCC(N)=O)C(=O)N[C@@H](CO)C(=O)N[C@@H](CCC(N)=O)C(=O)N[C@@H](CCC(N)=O)C(=O)N[C@H](C(=O)N[C@@H](Cc1ccccc1)C(=O)N[C@]1(C)CCCCCCC=CCCC[C@@](C)(C(=O)N[C@@H](CCC(N)=O)C(=O)N[C@@H](CC(N)=O)C(N)=O)NC(=O)[C@H](CC(C)C)NC(=O)[C@H](CC(C)C)NC(=O)[C@@H](CCCNC(=N)N)NC(=O)[C@H](Cc2c[nH]c3ccccc23)NC(=O)[C@H](CC(C)C)NC(=O)[C@H](CC(N)=O)NC1=O)[C@H](C)O`, the “activity change, negative = cytotoxic” value was -19% (inactive).
Turning to `Cc1ccc(C(=O)N(CCCN)[C@@H](c2nc3cc(Cl)ccc3c(=O)n2Cc2ccccc2)C(C)C)cc1`, the “activity change, negative = cytotoxic” value was -34.8% (inactive).
On to `COc1cc2nccc(Oc3ccc(NC(=O)Nc4ccc(F)cc4F)c(F)c3)c2cc1OC`, for which the “activity change, negative = cytotoxic” value is -7.64% (inactive).
As to `COc1ccc(-c2nc3ccc(C4=NNC(=O)CC4C)cc3[nH]2)cc1` (stereo not drawn), the Potency was 15.4 µM (active).
As for `Nc1ccn([C@@H]2O[C@H](CO)[C@@H](O)[C@H]2O)c(=O)n1`, the “activity change, negative = cytotoxic” value was -18.1% (inactive).
As for `CCC(c1ccc(O)cc1)C(CC)c1ccc(O)cc1` (stereo not drawn), the “activity change, negative = cytotoxic” value was -4.14% (inactive).
For `CCCCn1c(=O)n(Cc2ccccc2F)c(=O)c2[nH]c(Cc3ccc(NC(C)=O)cc3)nc21`, the Potency was 27.1 µM (active).

A further assay is described as follows: qHTS of pediatric cancer cell lines to identify multiple opportunities for drug repurposing: Primary screen for NB1643 cells (AID 1347099). Note: nearly all actives have a fitted effect of over 50% in size. Conditions: NB1643 neuroblastoma viability, CellTiter-Glo luminescence, 48 h; series mostly up to 46 µM; activity change, negative = cytotoxic: at the top concentration. A digest of the protocol:
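Readout: CellTiter-Glo luminescence, 48 h treatment. Controls DMSO (neutral) and bortezomib 2.3 µM final (positive). Potency and efficacy taken from primary-screen concentration-response curves.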
Consider `N[C@@H](CC(=O)N1CCn2c(nnc2C(F)(F)F)C1)Cc1cc(F)c(F)cc1F`, for which the Potency was 11.8 µM (active).
For `CNC(=O)c1cc(Oc2ccc(NC(=O)Nc3ccc(Cl)c(C(F)(F)F)c3)c(F)c2)ccn1`, the Potency was 13.2 µM (active).
With `O=C(O)CCNc1cc(N2CCc3ccccc3CC2)nc(-c2ccccn2)n1`, the Potency is 11.8 µM (active).
On to `Cc1ccccc1C(=O)c1ccc(Nc2ccc(Br)cc2N)cc1Cl`, for which the Potency was 20.9 µM (active).

A short description of the next assay: qHTS of pediatric cancer cell lines to identify multiple opportunities for drug repurposing: Primary screen for LAN-5 cells (AID 1347100).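 For activity change, negative = cytotoxic: plate controls were DMSO neutral control for no effect and bortezomib positive control for full effect.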 The note with it: LAN-5 neuroblastoma viability, CellTiter-Glo luminescence, 48 h; series mostly up to 46 µM; activity change, negative = cytotoxic: at the top concentration. A digest of the protocol: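 Cells (500-1,000/well) in growth media were settled 5 h at 37 degrees C, then given compounds for 48 h. Viability was read as CellTiter-Glo luminescence. Primary runs used MIPE at 11 points (0.78 nM-46 µM) and NPC at 8 points (0.59 nM-46 µM); follow-ups used 11 points.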
For `NCC1CCC(C(=O)O)CC1` (stereo not drawn), the “activity change, negative = cytotoxic” value was 13.3% (inactive).
With `CC(C)N(CCCNC(=O)Nc1ccc(C(C)(C)C)cc1)C[C@H]1O[C@@H](n2cc(Br)c3c(N)ncnc32)[C@H](O)[C@H]1O`, the Potency is 23.5 µM (active).
For the compound `COc1ccc2c(c1)c(C1=C(c3c[nH]c4ccccc34)C(=O)NC1=O)cn2CCCN(C)C`, the Potency was 16.6 µM (active).
For the compound `N[C@@H](CC(=O)N1CCn2c(nnc2C(F)(F)F)C1)Cc1cc(F)c(F)cc1F`, the “activity change, negative = cytotoxic” value was -21.2% (inactive).
With `Clc1ccc(COC(Cn2ccnc2)c2ccc(Cl)cc2Cl)c(Cl)c1` (stereo not drawn), the Potency is 23.5 µM (active).
Turning to `NC(=O)c1nnn(Cc2cc(Cl)c(C(=O)c3ccc(Cl)cc3)c(Cl)c2)c1N`, the Potency was 20.9 µM (active).
`COc1cc2nccc(Oc3ccc(NC(=O)Nc4cc(C)on4)c(Cl)c3)c2cc1OC`: the Potency was 10.5 µM (active).
As to `CNC(=O)c1cc(Oc2ccc(NC(=O)Nc3ccc(Cl)c(C(F)(F)F)c3)c(F)c2)ccn1`, the Potency is 20.9 µM (active).
With `C#CCN(C)CC1=Cc2ccccc2Oc2ccccc21`, the “activity change, negative = cytotoxic” value was -12.4% (inactive).
Turning to `Fc1ccc(C(c2ccc(F)cc2)N2CCN(CC=Cc3ccccc3)CC2)cc1`, the “activity change, negative = cytotoxic” value was -11.1% (inactive).
In the case of `O=C(O)CCNc1cc(N2CCc3ccccc3CC2)nc(-c2ccccn2)n1`, the “activity change, negative = cytotoxic” value is -6.15% (inactive).
For `CC[C@H](C)C(=O)O[C@H]1C[C@H](O)C=C2C=C[C@H](C)[C@H](CC[C@@H](O)C[C@@H](O)CC(=O)O)[C@H]21`, the “activity change, negative = cytotoxic” value was -1.78% (inactive).
With `O=c1[nH]c(=O)n([C@H]2C[C@@H](O)[C@@H](CO)O2)cc1C(F)(F)F`, the Potency was 3.32 µM (active).
On the same count and under the same terms, then `CO[C@H]1O[C@@H]2O[C@@]3(C)CC[C@@H]4[C@@H](C)CC[C@@H]([C@H]1C)[C@@]24OO3`, with 20.9 µM (active); and `CN(C)S(=O)(=O)c1ccc2c(c1)C(=Cc1cc3c([nH]1)CCCC3)C(=O)N2`, with 2.35 µM (active).
As to `CCCCCOC(=O)Nc1nc(=O)n([C@@H]2O[C@H](C)[C@@H](O)C2O)cc1F` (stereo partly drawn), the “activity change, negative = cytotoxic” value is -17.9% (inactive).
Turning to `Cc1ccc(C(=O)N(CCCN)[C@@H](c2nc3cc(Cl)ccc3c(=O)n2Cc2ccccc2)C(C)C)cc1`, the Potency was 0.001 µM (active).
In the case of `COc1cc2nccc(Oc3ccc(NC(=O)Nc4ccc(F)cc4F)c(F)c3)c2cc1OC`, the Potency is 0.833 µM (active).
Consider `Nc1ccn([C@@H]2O[C@H](CO)[C@@H](O)[C@H]2O)c(=O)n1`, for which the Potency was 0.0935 µM (active).
Take `CCC(c1ccc(O)cc1)C(CC)c1ccc(O)cc1` (stereo not drawn): the “activity change, negative = cytotoxic” value is -103% (inactive).
In the case of `CCCCn1c(=O)n(Cc2ccccc2F)c(=O)c2[nH]c(Cc3ccc(NC(C)=O)cc3)nc21`, the “activity change, negative = cytotoxic” value was -18.4% (inactive).
